A number with no mark means an inactive call. A call without a number means that no potency is given here. Calls of active or inactive are those of the source. Calls follow the shape of the dose curve; as a rule, active = well fitted curve in the direction sought with a large enough effect in the repeat runs; inconclusive = weak or mixed curves; inactive = flat fitted curve, though single readings scatter.
Test: qHTS assay to test for compound auto fluorescence at 460 nm (blue) in HEK293 cells (AID 720678)
Details: blue autofluorescence 405/460 nm; series mostly up to 91.3 µM; fluorescence, % of triamterene: at the top concentration
Source text: National Center for Advancing Translational Sciences [NCATS]
NIH Chemical Genomics Center [NCGC]
U.S. Environmental Protection Agency [EPA]
National Institutes of Environmental Health Sciences [NIEHS]
National Toxicology Program [NTP]
U.S. Food and Drug Administration [FDA]
Compound auto fluorescence often interferes with screening of the compound library against various biological targets and signaling pathways. Some of these compounds may have fluorophoric properties. Such properties may interfere with the assay outputs resulting in false positives and/or negatives. To decrease such complications and ensure the compound activities are relevant in terms of biological response, the Tox21 10K compound library was screened for auto fluorescence.
From the fluorophores used as reporter signals in our screening assays, the auto fluorescence equivalencies of compounds against three fluorophores have been evaluated: Triamterene, Fluorescein and Rose Bengal sodium for blue, green and red fluorescence, respectively. The fluorescence intensities were measured using Excitation/Emission wavelengths at 405/460nm, 485/535nm and 540/590nm for blue, green and red labels, respectively. This assay includes the blue fluorescence data.
Tox21 Assay Protocol Summary:
2,000 HEK293 cells in 5 uL of culture medium containing 10% dialyzed FBS per well were dispensed into black wall/clear bottom 1536-well plates using a Multidrop Combi Dispenser (Thermo Scientific). The assay plates were incubated for 4-5 hr at 37C to allow cell attachment to the well bottom, followed by the transfer of 23 nL compound or DMSO vehicle by a pintool work station (Kalypsys, San Diego, CA). After the assay plates were incubated overnight at 37C and 5% CO2, fluorescence intensities in the assay plates were measured by an Envision (PerkinElmer, Shelton, CT) plate reader using three labels for measuring blue, green and red fluorescence at […] 460, 535 and 590nm respectively.
With `O=Cc1ccc(Cl)cc1` the “fluorescence, % of triamterene” value was -0.0305%.
In the case of `Nc1ccc(O)cc1`, the Potency is reported as “inactive”.
In the case of `COC(c1ccccc1)(c1ccccc1)[C@H](Oc1nc(C)cc(C)n1)C(=O)O`, the “fluorescence, % of triamterene” value is reported as 0.214% [at 46 µM].
In the case of `CCOc1ccccc1C(N)=O`, the Potency is reported as “inactive”.
With `c1cnc2cc3c(cc2n1)C1CNCC3C1` the “fluorescence, % of triamterene” value was -0.0169% [at 95.7 µM].
With `CC1COC(=O)O1` (stereo not given) the Potency was “inactive”.
In the case of `COC(=O)/C=C/c1ccccc1`, the “fluorescence, % of triamterene” value is reported as -0.108%.
With `Cc1cc(Cc2cc(C)cc(C(C)(C)C)c2O)c(O)c(C(C)(C)C)c1` the Potency was “inactive”.
For `CC(C)(C)c1ccc(O)c(C(C)(C)C)c1`, the Potency was “inactive”.
For `CC(COc1ccccc1)N(CCCl)Cc1ccccc1` (stereo not given), the Potency was “inactive”.
In the case of `BrC1CCC(Br)C(Br)CCC(Br)C(Br)CCC1Br` (stereo not given), the Potency is reported as “inactive”.
In the case of `c1ccc2c(c1)CCCC2C1=NCCN1` (stereo not given), the “fluorescence, % of triamterene” value is reported as 0.0451% [at 46 µM].
In the case of `CC(=O)C1=C(C)[C@@H]2C[C@@]3(C1)[C@H](C)CC[C@H]3C2(C)C`, the Potency is reported as “inactive”.
With `CCC(CO)(CO)COCC(CC)(CO)CO` the “fluorescence, % of triamterene” value was 0.124%.
Compound `COc1nc(C)nc(Cl)c1NC1=NCCN1` has a fluorescence, % of triamterene of 0.0425% [at 18.6 µM].
In the case of `CCCC(=O)c1ccccc1`, the “fluorescence, % of triamterene” value is reported as -0.0426%.
With `CC[C@H]1CN2CCc3cc(OC)c(OC)cc3[C@@H]2C[C@@H]1C[C@H]1NCCc2cc(OC)c(OC)cc21` the Potency was “inactive”.
With `NCCO` the Potency was “inactive”.
With `[Cl][In]([Cl])[Cl]` the Potency was “inactive”.
For `CCC(C)(Oc1ccc(C2(c3ccc(OC(C)(CC)C(=O)O)cc3)CCCCC2)cc1)C(=O)O` (stereo not given), the “fluorescence, % of triamterene” value was -0.114% [at 46 µM].
In the case of `CCN1CCCC1CNC(=O)c1cc(S(=O)(=O)CC)c(N)cc1OC` (stereo not given), the “fluorescence, % of triamterene” value is reported as 0.151% [at 46 µM].
In the case of `C=C(C)C(=O)O`, the Potency is reported as “inactive”.
For `Nc1nc2ccccc2[nH]1`, the Potency was “inactive”.
With `CCCNC(C)C(=O)Nc1ccccc1C` (stereo not given) the “fluorescence, % of triamterene” value was 0.0829% [at 46 µM].
With `CC(C)(C)NCC(O)c1cc(O)cc(O)c1` (stereo not given) the “fluorescence, % of triamterene” value was 0.647% [at 46 µM].
With `Cc1ccc(S(=O)(=O)Oc2ccc(N=Nc3ccc(-c4ccc(N=Nc5c(O)ccc6cc(S(=O)(=O)O)cc(S(=O)(=O)O)c56)c(C)c4)cc3C)cc2)cc1` the Potency was “inactive”.
In the case of `O`, the Potency is reported as “inactive”.
With `COc1cc(C(=S)N2CCOCC2)ccc1O` the “fluorescence, % of triamterene” value was -0.153% [at 46 µM].
With `OCCOCCN1CCN(C(c2ccccc2)c2ccc(Cl)cc2)CC1` (stereo not given) the Potency was “inactive”.
For `O=S(=O)(O)c1ccc2nc(-c3ccccc3)[nH]c2c1`, the Potency was “inactive”.
In the case of `CCn1c2ccccc2c2cc(N)ccc21`, the Potency is reported as “inactive”.
For `Oc1c(Cl)cc(Cl)c(Cl)c1Cc1c(O)c(Cl)cc(Cl)c1Cl`, the Potency was “inactive”.
For `OCC(CO)N[C@H]1C[C@](O)(CO)[C@@H](O)[C@H](O)[C@H]1O`, the “fluorescence, % of triamterene” value was 0.0406% [at 46 µM].
With `CCc1cc(C(C)(C)C)c(O)c(C(C)(C)C)c1` the Potency was “inactive”.
For `Nc1ccc2cc3ccccc3cc2c1`, the Potency was 44.7 µM [fluorescent] (active).
For `CN(C)c1ccc2nc3ccc(=[N+](C)C)cc-3sc2c1`, the Potency was “inactive”.
In the case of `COc1ccc(COC(C)=O)cc1`, the Potency is reported as “inactive”.
For `CC(=O)N[C@@H](CS)C(=O)O`, the Potency was “inactive”.
In the case of `CCCOC(=O)c1cc(O)c(O)c(O)c1`, the Potency is reported as “inactive”.
In the case of `NC(N)=Nc1nc(CSCC/C(N)=N/S(N)(=O)=O)cs1`, the Potency is reported as “inactive”.
Potency is read from the fitted curve at half-maximal effect; tags tell the direction and shape of the fitted curve or compound fluorescence and quenching.
